# Hits are enriched below; roughly 19% of the tested compounds scored in any of these assays.
# DT40 TDP1 CPT – DT40-hTDP1 cell growth loss with CPT; AID 686979; hit rate 12% among 420,000; Potency, µM (doses to about 46.2 µM), for inactives: top-dose activity change, negative = growth inhibition, hits mostly inhibitors; chicken DT40 Tdp1-/-;hTDP1 cells + 20 nM CPT, ATP luminescence, 48 h; further: potency means the concentration at half of the fitted maximal effect; on the % scale 0 is the no-effect control and ±100 the full control effect; nearly all actives have a fitted effect of over 55% in size
#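 Chicken DT40 Tdp1-/- cells stably complemented with human TDP1 were seeded at 400 cells/well in medium containing 20 nM camptothecin, exposed to pin-transferred compounds, and grown at 37 °C for at least 48 hr. Viability was read as ATP luminescence.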
# ASM inhibitor – inhibitors of human secretory acid sphingomyelinase; P17405; placental ASM, HMU-PC fluorogenic substrate, 60 min; Potency, µM (highest dose often 57.5 µM), for the others: at the highest dose activity change, negative = inhibition, usual class: inhibitors; hit rate 0.006% among 340,000; further: potency means the concentration at half of the fitted maximal effect
# Target sequence (P17405 47-631 limits assumed): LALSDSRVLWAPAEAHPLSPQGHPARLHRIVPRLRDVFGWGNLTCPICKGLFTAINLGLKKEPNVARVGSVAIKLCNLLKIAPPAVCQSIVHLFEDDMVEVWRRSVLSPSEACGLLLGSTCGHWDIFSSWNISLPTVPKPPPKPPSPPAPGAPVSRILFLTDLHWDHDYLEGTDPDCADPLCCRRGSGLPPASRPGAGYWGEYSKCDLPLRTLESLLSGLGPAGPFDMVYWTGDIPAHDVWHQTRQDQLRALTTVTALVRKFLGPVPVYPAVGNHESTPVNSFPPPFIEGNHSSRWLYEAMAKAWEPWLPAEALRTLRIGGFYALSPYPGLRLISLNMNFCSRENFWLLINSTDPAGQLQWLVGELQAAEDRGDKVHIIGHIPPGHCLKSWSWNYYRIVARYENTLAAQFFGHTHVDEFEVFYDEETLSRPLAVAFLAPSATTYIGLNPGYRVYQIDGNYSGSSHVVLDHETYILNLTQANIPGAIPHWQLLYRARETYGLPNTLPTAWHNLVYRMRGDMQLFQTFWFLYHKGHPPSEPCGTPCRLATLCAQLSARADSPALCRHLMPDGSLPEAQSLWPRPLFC
#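 Human placenta-derived ASM preincubated with compound 10 min at room temperature, then reacted with 9 uM (final) fluorogenic HMU-PC substrate for 60 min at 37 C. Stop solution raises pH to 10; fluorescence read at Ex 386/Em 447 nm.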
# HepG2 tox – HepG2 cytotoxicity, counter-screen for TGF-b inhibitors | HepG2 CAGA-GFP viability, ATP luminescence, 18 h | Potency, µM (highest dose often 46.1 µM), inactives show at the highest dose activity change, negative = cytotoxicity, usual class: cytotoxic | hit rate 0.76% among 410,000; further: potency means the concentration at half of the fitted maximal effect
#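 HepG2 CAGA-GFP cells (1000/well, DMEM with 1% FBS) received compound, then TGF-beta at 500 pg/mL final, and were incubated 18 hours at 37 degrees C. Viability was read by CellTiter-Glo luminescence. Media-only wells were set as complete cell-killing and DMSO as no toxicity.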
# IL1B secr inh – inhibitors of inflammasome signaling (IL-1 beta secretion); THP-1 LPS/ATP IL-1B secretion, AlphaLISA, 16 h; stronger effect = lower value; activity change, % at 57.5 µM; hit rate 4.7% among 360,000; in the data active means activity change below about -50%; inconclusive means mostly about -30% to -49%; further: on the % scale 0 is the no-effect control and ±100 the full control effect
#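 Secreted IL-1B measured by AlphaLISA bead assay after 16 h compound exposure of THP-1 cells; compounds (final up to 57.5 uM) added 1 h before LPS (250 ng/mL) and ATP (1.25 mM) stimulation; lower signal means less secretion.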
# DT40 TDP1 no CPT – qHTS for Inhibitors of human tyrosyl-DNA phosphodiesterase 1 (TDP1): qHTS in cells in absence of CPT; DT40 Tdp1-/- hTDP1 cells, no CPT, ATP luminescence, 48 h; Potency, µM (top dose mostly 46.2 µM), inactives show at the top dose activity change, negative = growth inhibition, most hits filed as inhibitors; hit rate 15% among 420,000; AID 686978, 2013; further: potency means the concentration at half of the fitted maximal effect; on the % scale 0 is the no-effect control and ±100 the full control effect; nearly all actives have a fitted effect of over 55% in size
#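 Chicken DT40 Tdp1-/- cells complemented with human TDP1, screened without camptothecin (DMSO vehicle only), 400 cells/well. Compounds pin-transferred, cells incubated at 37 °C for at least 48 hr. Growth read as ATP-dependent luminescence (CellTiter-Glo, 30 min at RT).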
# TGFb SMAD3 inh – TGF-b pathway inhibition | HepG2 CAGA-GFP TGF-b/SMAD3 reporter, GFP fluorescence, 18 h; TGF-beta stimulated, 500 pg/mL final | Potency, µM (top dose mostly 46.1 µM), inactives show top-dose activity, negative = inhibition, hits mostly inhibitors | hit rate 1.2% among 410,000; further: potency means the concentration at half of the fitted maximal effect; on the % scale 0 is the no-effect control and ±100 the full control effect; nearly all actives have a fitted effect of over 65% in size
#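 Using HEPG2 CAGA-GFP reporter cells at 1000 cells/well, we pinned test compounds, stimulated with recombinant TGF-beta (500 pg/mL final) and measured total well GFP after 18 h.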
# * = called active by the depositor; ? = inconclusive; . = not tested or not shown; [ ] = remark or other dose. Unless noted, the call rests on the fitted dose curve; in most records, active means well fitted curve in the direction sought with a large enough effect; inconclusive means small, poorly fitted or top-dose-only effect, or another doubt; inactive means no such curve, though single readings can be large; an effect the other way counts as inactive or inconclusive.
SMILES,DT40 TDP1 CPT,ASM inhibitor,HepG2 tox,IL1B secr inh,DT40 TDP1 no CPT,TGFb SMAD3 inh
CCN(CC)c1ccc(/C=N/Nc2nn[nH]n2)cc1,?,39.8%,-8.7%,7.9,11.6µM*,-26.5%
CCN(CC)C1CC(=O)N(c2cccc(Cl)c2)C1=O (stereo not drawn),?,1.5%,-17.4%,-8.4,23.1µM*,-5.1%
Cc1cccc(C)c1-n1nnnc1C(c1ccnc2ccccc12)N1CCN(C/C=C/c2ccccc2)CC1 (stereo not drawn),9.2µM*,.,12.8%,-17.4,8.2µM*,?
CSc1cccc(N2C(=O)N(Cc3ccc([N+](=O)[O-])cc3)c3ccccc3S2(=O)=O)c1,-8.5%,.,4.2%,.,-21.0%,-16.3%
COc1ccccc1N1CCN(c2ccc3c(c2)S(=O)(=O)c2cccc(C(=O)NCc4cccc(F)c4)c2C3=O)CC1,?,.,-29.7%,-10.1,1.64µM*,2.7%
Cc1cc(C)c(OCC(=O)OCC(=O)NNC(=O)c2ccccc2F)c(C)c1,-5.6%,2.3%,13.6%,-16.2,0.6%,-1.6%
COc1ccc(NC(=O)CCC(=O)Nc2nnc(C3CCCCC3)s2)c(OC)c1,-3.6%,0.1%,-5.2%,0.0,3.6%,-1.9%
COc1ccc(-n2nc3c(c2NC(=O)COc2cccc(OC)c2)CS(=O)(=O)C3)cc1,3.2%,-1.7%,1.1%,1.3,-1.6%,-3.0%
O=C(CSc1nnc(Cn2nnc3ccccc32)o1)Nc1ccc(Cl)cc1,-1.1%,2.9%,3.1%,7.2,-7.1%,27.0%
CC(C)CNc1nnnc2c1sc1nc(N3CCOCC3)c3c(c12)CC(C)(C)SC3,29.1µM*,?,7.1%,-4.2,?,-8.8%
COc1ccc2c(c1)-c1nc(-n3ncc(C(=O)N(C)C(C)c4ccon4)c3C3CC3)ncc1CC2 (stereo not drawn),-20.2%[9.04 µM],.,.,.,?,.
CCNc1nc(C)nc2c1oc1ccccc12,0.581µM*,-1.8%,-19.0%,7.7,-21.3%,1.9%
Cc1ccc(CNC(=O)c2sc3ncnc(N(C)C4CCCCC4)c3c2C)cc1,?,.,-9.2%,.,25.9µM*,?
CCOc1ccc(S(=O)(=O)N2CCCC(C(=O)NCc3ccccn3)C2)cc1Cl (stereo not drawn),?,-1.1%,-4.0%,-26.1,16.4µM*,0.0%
CC(C)N(C(=O)Cn1cc(SCC(N)=O)c2ccccc21)C(C)C,1.4%,-0.1%,2.7%,3.9,0.8%,10.7%
OCCCNc1c2c(nc3cc(-c4ccc(Cl)cc4)nn13)CCC2,-29.8%,-7.0%,-26.4%,?,?,10.5%
CCOC(=O)c1cc(CC)sc1NC(=O)COc1ccccc1C,7.9%,.,-14.1%,.,2.1%,-9.0%
Cn1c(CC(=O)NNC(=O)c2ccc(Cl)nc2)nc2ccccc21,0.7%,-0.1%,0.2%,10.6,1.6%,-2.0%
COCOCCn1cc(CN2CCS(=O)(=O)N(Cc3ccc(-c4ccc(C)cc4)cc3)C(CC(C)C)C2=O)nn1 (stereo not drawn),-64.2%,.,-29.2%,-21.0,?,-0.1%
CCSC1=C(C#N)C(c2ccc(Cl)cc2)C2=C(CCCC2=O)N1 (stereo not drawn),1.46µM*,25.7%,-56.8%,-9.6,1.46µM*,?
O=C1CN(S(=O)(=O)c2cc(Br)ccc2Br)CCN1,-16.4%,3.7%,-5.8%,26.0,0.6%,-7.0%
COc1ccc(OC(=O)N(C)C[C@H]2OCc3cn(nn3)CCCC(=O)N([C@H](C)CO)C[C@@H]2C)cc1,1.2%,.,1.2%,24.1,-9.8%,3.1%
CCn1c(N)c(C(=O)Nc2ccccc2C(=O)OC)sc1=S,?,-19.2%,-0.5%,34.0,16.4µM*,2.5%
COc1cc(C(=O)OCC(=O)NCc2ccc(F)cc2)ccc1OCC(C)C,?,2.4%,-3.7%,-6.9,16.4µM*,3.0%
O=C(Cc1ccc(Br)cc1)NCCc1ccc(Cl)cc1Cl,-24.7%,-5.7%,-31.9%,-59.8*,?,-5.1%
SMILES,DT40 TDP1 CPT,ASM inhibitor,HepG2 tox,IL1B secr inh,DT40 TDP1 no CPT,TGFb SMAD3 inh
COC(=O)c1ccc(C(=O)OC)c(NC(=O)CSc2nc(-c3ccco3)cc(C(F)(F)F)n2)c1,?,16.6%,3.3%,18.0,?,-5.9%
O=S1(=O)CCN(c2ccccc2CC(c2c[nH]c3ccccc23)c2c[nH]c3ccccc23)CC1,8.2µM*,-17.7%,-10.1%,-10.8,13µM*,?
Cc1ccc(OCCn2cc(/C=C(\C#N)C(=O)NCC3CCCO3)c3ccccc32)cc1C (stereo not drawn),13µM*,0.5%,-8.0%,-5.6,7.31µM*,4.2%
Cc1cc(OCCn2c(C3CC(=O)N(Cc4ccc(F)cc4)C3)nc3ccccc32)ccc1Cl (stereo not drawn),?,.,-101.8%,.,25.9µM*,12.6µM*
O=S(=O)(c1ccccc1)c1nc(-c2ccccc2)oc1N1CCOCC1,?,-0.8%,-8.3%,25.8,-3.6%,-2.7%
COc1ccc(-c2cc(C(=O)NCc3ccc(F)cc3)[nH]n2)c(C)c1,18.4µM*,.,-22.8%,-7.5,?,-5.3%
CC(=O)c1c(C)[nH]c(C2=NNC(=NC(C)(C)C)SC2)c1C,16.5%,-2.3%,-4.6%,-21.1,-13.2%,-1.9%
CCOCCn1ccc2c(OCC(=O)Nc3ccc(OC)cc3OC)cccc2c1=O,-22.9%,1.0%,-0.7%,0.1,?,15.1%
O=C1C(=Cc2cccc(Cl)c2)CCc2ccccc21,?,.,-48.7%,-20.6,20.6µM*,?
O=C(Cn1nc(-c2ccccc2Cl)ccc1=O)Nc1ccc(Br)cc1,19.9%,-3.1%,11.9%,-0.7,-2.3%,-12.1%
CC(C)(C)C(=O)Nc1cccc(-c2cc(-c3c(Cl)cccc3Cl)no2)c1,-6.9%,-1.1%,-53.1%,.,-24.6%,-23.9%
O=C1/C(=C\c2cccnc2)Sc2ccccc21,?,-0.5%,-39.0%,-25.8,20.6µM*,-5.2%
O=C(CCC(=O)c1cccs1)NCCc1ccc(F)cc1,-0.1%,-0.2%,-0.3%,31.2,-13.1%,?
Cc1noc(C)c1S(=O)(=O)N(C)C[C@H]1OCc2cn(nn2)CCCC(=O)N([C@H](C)CO)C[C@@H]1C,0.4%,.,6.3%,19.4,4.1%,4.2%
COc1ccc(N2CCN(C(=O)c3cccc(NC(=O)c4nsc5ccccc45)c3)CC2)cc1,14.6µM*,.,-22.7%,.,11.6µM*,-0.3%

# Screening data: PubChem, National Center for Advancing Translational Sciences (NCATS)
